Consider 35 molecules from PubChem BioAssay (Tox21).

SMILES strings stand for the structures. Calls of active or inactive are those of the source. Calls follow the shape of the dose curve; as a rule, active = well fitted curve in the direction sought with a large enough effect in the repeat runs; inconclusive = weak or mixed curves; inactive = flat fitted curve, though single readings scatter.

The first experiment can be described thus: qHTS assay to test for compound auto fluorescence at 460 nm (blue) in HEK293 cells (AID 720678). The settings on record: blue autofluorescence 405/460 nm; series mostly up to 91.3 µM. In a few lines: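 HEK293, 2,000 cells/well, 10% dialyzed FBS; attach 4-5 hr 37C; pin compound or DMSO; o/n 37C/5% CO2; fluorescence 405/460 nm; triamterene-equivalent units.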
Take `C/C(=C\c1ccccc1)[N+](=O)[O-]`: the molecule was classed as inactive.
Take `COCCOCCO`: the molecule was classed as inactive.
Regarding `Clc1cccc(SC2CCNCC2)n1`, the molecule was called inactive.
On the same count and under the same terms, the same measure for `CC(C)(C)C(O)C(Oc1ccc(Cl)cc1)n1cncn1` (stereo unspecified): “inactive”; for `O=[N+]([O-])c1cc(C(F)(F)F)cc([N+](=O)[O-])c1Cl`: “inactive”.
The same measure, in the same setting: then `C=CCN1CC[C@]23c4c5ccc(O)c4O[C@H]2C(=O)CC[C@@]3(O)[C@H]1C5`, with “inactive”; and `O=C(O)C1(c2ccc3c(c2)OC[C@H](Cc2ccc(-c4ccccc4)cc2)[C@H]3O)CCCC1`, with “inactive”.

Another experiment in a line: qHTS assay to test for compound auto fluorescence at 590 nm (red) in HEK293 cells (AID 720679). The settings on record: red autofluorescence 540/590 nm; series mostly up to 91.3 µM. The method in brief: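 Intensity at 540nm excitation and 590nm emission is reported as Rose Bengal sodium-equivalent autofluorescence. Measurements followed overnight exposure (37C, 5% CO2) of HEK293 cells, 2,000 per well, to 23 nL compound.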
Take `CS/C(C)=N/OC(=O)N(C)SN(C)C(=O)O/N=C(\C)SC`: the result was inactive.
With `CCOP(=S)(OCC)SCn1nnc2ccccc2c1=O`, the molecule was called inactive.
In the case of `COP(=S)(Oc1cc(Cl)c(Br)cc1Cl)c1ccccc1` (stereo unspecified), the outcome was inactive.
In the case of `CC(C)(C)c1cc([N+](=O)[O-])cc([N+](=O)[O-])c1O`, the molecule was called inactive.
Still for that read-out and setting: then `CCCCC(O)(Cn1cncn1)c1ccc(Cl)cc1Cl` (stereo unspecified), with “inactive”; and `Cl/C=C\C[N+]12CN3CN(CN(C3)C1)C2`, with “inactive”; and `Clc1cc(C(Cl)(Cl)Cl)cnc1Cl`, with “inactive”.
Still for that read-out and setting: the same measure for `O=C1C(=O)c2cccc3cccc1c23`: “inactive”; for `CC1(C)CCC(Cc2ccc(Cl)cc2)C1(O)Cn1cncn1` (stereo unspecified): “inactive”.
On the same count and under the same terms, then `CO/N=C(/C(=O)OC)c1ccccc1COc1ccccc1C`, with “inactive”; and `O=C(NC(=O)c1c(F)cccc1F)Nc1ccc(OC(F)(F)C(F)OC(F)(F)F)c(Cl)c1` (stereo unspecified), with “inactive”; and `O=C1c2ccccc2C(=O)C1C(=O)C(c1ccccc1)c1ccccc1`, with “inactive”.
As for `OC(c1ccc(Cl)cc1)(c1ccc(Cl)cc1)c1cccnc1`, the molecule was called inactive.
With `BrCC(Br)C1CCC(Br)C(Br)C1` (stereo unspecified), the outcome was inactive.
In the case of `CC(C)O.CC(C)O.OCCN(CCO)CCO.OCCN(CCO)CCO.[Ti]`, the result was inactive.
Still for that read-out and setting: then `Cc1c(F)c(F)c(COC(=O)C2C(/C=C(\Cl)C(F)(F)F)C2(C)C)c(F)c1F` (stereo unspecified), with “inactive”.
Still for that read-out and setting: the same measure for `CCOP(=S)(Oc1ccc([N+](=O)[O-])cc1)c1ccccc1` (stereo unspecified): “inactive”; for `O=[N+]([O-])C(Br)(CO)CO`: “inactive”; for `O=C(O)C(F)(F)C(F)(F)C(F)(F)C(F)(F)C(F)(F)C(F)(F)C(F)(F)C(F)(F)C(F)(F)F`: “inactive”.
The same measure, in the same setting: the same measure for `NS(=O)(=O)C(F)(F)C(F)(F)C(F)(F)C(F)(F)C(F)(F)C(F)(F)C(F)(F)C(F)(F)F`: “inactive”; for `C/C(=C\c1ccccc1)[N+](=O)[O-]`: “inactive”.
Turning to `COCCOCCO`, the call was inactive.
Still for that read-out and setting: the same measure for `Clc1cccc(SC2CCNCC2)n1`: “inactive”; for `CC(C)(C)C(O)C(Oc1ccc(Cl)cc1)n1cncn1` (stereo unspecified): “inactive”.
Still for that read-out and setting: the same measure for `O=C(Nc1ccccc1)Nc1ccnc(Cl)c1`: “inactive”.
Regarding `O=[N+]([O-])c1cc(C(F)(F)F)cc([N+](=O)[O-])c1Cl`, the call was inactive.
On the same count and under the same terms, the same measure for `C=CC(=O)OCC(C)O` (stereo unspecified): “inactive”.
In the case of `O=C(O)CC(Cl)C(=O)O` (stereo unspecified), the outcome was inactive.
With `C=CCN1CC[C@]23c4c5ccc(O)c4O[C@H]2C(=O)CC[C@@]3(O)[C@H]1C5`, the result was inactive.

Another experiment is described as follows: qHTS assay to test for compound auto fluorescence at 535 nm (green) in HEK293 cells (AID 720680). The settings on record: green autofluorescence 485/535 nm; series mostly up to 91.3 µM.
In the case of `CS/C(C)=N/OC(=O)N(C)SN(C)C(=O)O/N=C(\C)SC`, the call was inactive.
`[CH3][Sn]([CH3])([Cl])[Cl]`: the outcome was inactive.
Same read-out and setting: then `O=C=Nc1ccc(Cl)cc1`, with “inactive”; and `CCOP(=S)(OCC)SCn1nnc2ccccc2c1=O`, with “inactive”; and `COP(=S)(Oc1cc(Cl)c(Br)cc1Cl)c1ccccc1` (stereo unspecified), with “inactive”.
The same measure, in the same setting: the same measure for `CC(C)(C)c1cc([N+](=O)[O-])cc([N+](=O)[O-])c1O`: “inactive”; for `CCCCC(O)(Cn1cncn1)c1ccc(Cl)cc1Cl` (stereo unspecified): “inactive”; for `Clc1cccc2ccccc12`: “inactive”.
For `Cl/C=C\C[N+]12CN3CN(CN(C3)C1)C2`, the molecule was classed as inactive.
For `Clc1cc(C(Cl)(Cl)Cl)cnc1Cl`, the call was inactive.
On to `O=C1C(=O)c2cccc3cccc1c23`, for which the result was inactive.
For `CC1(C)CCC(Cc2ccc(Cl)cc2)C1(O)Cn1cncn1` (stereo unspecified), the call was inactive.
Still for that read-out and setting: then `CO/N=C(/C(=O)OC)c1ccccc1COc1ccccc1C`, with “inactive”; and `O=C(NC(=O)c1c(F)cccc1F)Nc1ccc(OC(F)(F)C(F)OC(F)(F)F)c(Cl)c1` (stereo unspecified), with “inactive”; and `O=C1c2ccccc2C(=O)C1C(=O)C(c1ccccc1)c1ccccc1`, with “inactive”.
On to `O=C1CN=C(c2ccccc2)c2cc(Cl)ccc2N1CC1CC1`, for which the result was inactive.
Same read-out and setting: the same measure for `OC(c1ccc(Cl)cc1)(c1ccc(Cl)cc1)c1cccnc1`: “inactive”.
On the same count and under the same terms, the same measure for `BrCC(Br)C1CCC(Br)C(Br)C1` (stereo unspecified): “inactive”; for `CC(C)O.CC(C)O.OCCN(CCO)CCO.OCCN(CCO)CCO.[Ti]`: “inactive”; for `Cc1c(F)c(F)c(COC(=O)C2C(/C=C(\Cl)C(F)(F)F)C2(C)C)c(F)c1F` (stereo unspecified): “inactive”.
On the same count and under the same terms, the same measure for `COC(=O)C(Br)CBr` (stereo unspecified): “inactive”.
With `CCOP(=S)(Oc1ccc([N+](=O)[O-])cc1)c1ccccc1` (stereo unspecified), the outcome was inactive.
`O=[N+]([O-])C(Br)(CO)CO`: the molecule was called inactive.
On the same count and under the same terms, the same measure for `O=C(O)C(F)(F)C(F)(F)C(F)(F)C(F)(F)C(F)(F)C(F)(F)C(F)(F)C(F)(F)C(F)(F)F`: “inactive”; for `NS(=O)(=O)C(F)(F)C(F)(F)C(F)(F)C(F)(F)C(F)(F)C(F)(F)C(F)(F)C(F)(F)F`: “inactive”; for `C/C(=C\c1ccccc1)[N+](=O)[O-]`: “inactive”.
Still for that read-out and setting: the same measure for `COCCOCCO`: “inactive”; for `Clc1cccc(SC2CCNCC2)n1`: “inactive”.
Take `CC(C)(C)C(O)C(Oc1ccc(Cl)cc1)n1cncn1` (stereo unspecified): the molecule was called inactive.
Still for that read-out and setting: then `O=C(Nc1ccccc1)Nc1ccnc(Cl)c1`, with “inactive”.
Turning to `O=[N+]([O-])c1cc(C(F)(F)F)cc([N+](=O)[O-])c1Cl`, the molecule was called inactive.
As to `C=CC(=O)OCC(C)O` (stereo unspecified), the molecule was called inactive.
The same measure, in the same setting: then `O=C(O)CC(Cl)C(=O)O` (stereo unspecified), with “inactive”; and `C=CCN1CC[C@]23c4c5ccc(O)c4O[C@H]2C(=O)CC[C@@]3(O)[C@H]1C5`, with “inactive”; and `O=C(O)C1(c2ccc3c(c2)OC[C@H](Cc2ccc(-c4ccccc4)cc2)[C@H]3O)CCCC1`, with “inactive”.
